# From PubChem BioAssay (EPA / NIEHS)
# Activity calls are given as the source filed them. How the source made its calls: active means hit-call score of the fitted dose curve at least 0.9, where 1 is the maximum; inactive means score below 0.9.
# How the values were obtained:
# Conditions in all cases: mRNA level, 48 h; actives raise or lower the signal
# [1] = read-out: Tumor necrosis factor receptor superfamily member 6 (Homo sapiens) (UniProt P25445); assay: LTEA_HepaRG_FAS: Life Technologies and Expression Analysis (LTEA) Assay for Fas cell surface death receptor (FAS) using HepaRG (AID 2283447)
# In short: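 Differentiated HepaRG cells in serum-free induction medium were exposed 48 h to 8 half-log concentrations up to 100 uM in 0.5% DMSO, in duplicate. FAS mRNA was measured by qRT-PCR normalised to ACTB, GAPDH and POLR2A; bidirectional fit versus DMSO.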
# [2] = read-out: Fatty acid synthase (Homo sapiens) (UniProt P49327); assay: LTEA_HepaRG_FASN: Life Technologies and Expression Analysis (LTEA) Assay for Fatty Acid Synthase (FASN) using HepaRG (AID 2283448)
# In short: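 Differentiated human HepaRG cells were exposed for 48 h in serum-free induction medium to eight half-log concentrations up to 100 uM in 0.5% DMSO, in duplicate. FASN mRNA was quantified by TaqMan qRT-PCR, normalized to ACTB/GAPDH/POLR2A, and fitted bidirectionally against DMSO.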
# [3] = read-out: Cyclin D2 (CCND2), CCND2 (gene 894); assay: LTEA_HepaRG_CCND2: Life Technologies and Expression Analysis (LTEA) Assay for Cyclin D2 (CCND2) using HepaRG (AID 2283449);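 further: CCND2 transcript measured by TaqMan qRT-PCR and normalised to three housekeeping genes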
# In short: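 Chemicals in 0.5% DMSO, eight half-log concentrations from 100 uM top, were applied in duplicate for 48 h to human HepaRG cells in serum-free induction medium. CCND2 mRNA by TaqMan qRT-PCR, normalised to ACTB/GAPDH/POLR2A; bidirectional fit versus DMSO.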
# [4] = read-out: Cyclin Dependent Kinase Inhibitor 1A (CDKN1A), CDKN1A (gene 1026); assay: LTEA_HepaRG_CDKN1A: Life Technologies and Expression Analysis (LTEA) Assay for Cyclin Dependent Kinase Inhibitor 1A (CDKN1A) using HepaRG (AID 2283450)
# In short: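 Gain or loss of CDKN1A transcript is scored by bidirectional fitting against 0.5% DMSO vehicle. Human HepaRG cultures receive chemicals for 48 h across an 8-point series peaking at 100 uM; expression comes from qRT-PCR.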
# [5] = read-out: Cyclin D1 (CCND1), CCND1 (gene 595); assay: LTEA_HepaRG_CCND1: Life Technologies and Expression Analysis (LTEA) Assay for Cyclin D1 (CCND1) using HepaRG (AID 2283451);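 on AC50: TaqMan qRT-PCR transcript level normalised to ACTB GAPDH and POLR2A housekeeping genes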
# In short: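 Expression change is measured by qRT-PCR in HepaRG cells after 48 h treatment across eight concentrations topping at 100 uM, with duplicate wells and DMSO (0.5%) serving as baseline for bidirectional fitting.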
# [6] = read-out: catalase (CAT), CAT (gene 847); assay: LTEA_HepaRG_CAT: Life Technologies and Expression Analysis (LTEA) Assay for catalase (CAT) using HepaRG (AID 2283452);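 on AC50: TaqMan qRT-PCR signal normalized to ACTB GAPDH and POLR2A housekeeping genes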
# In short: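 HepaRG cells in serum-free induction medium, 0.5% DMSO vehicle, exposed 48 h in duplicate over 8 half-log concentrations from 100 uM. CAT mRNA measured by qRT-PCR, normalized to ACTB, GAPDH, POLR2A; bidirectional fit versus DMSO.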
# Fatty acid synthase (Homo sapiens), sequence (P49327 whole entry, looked up): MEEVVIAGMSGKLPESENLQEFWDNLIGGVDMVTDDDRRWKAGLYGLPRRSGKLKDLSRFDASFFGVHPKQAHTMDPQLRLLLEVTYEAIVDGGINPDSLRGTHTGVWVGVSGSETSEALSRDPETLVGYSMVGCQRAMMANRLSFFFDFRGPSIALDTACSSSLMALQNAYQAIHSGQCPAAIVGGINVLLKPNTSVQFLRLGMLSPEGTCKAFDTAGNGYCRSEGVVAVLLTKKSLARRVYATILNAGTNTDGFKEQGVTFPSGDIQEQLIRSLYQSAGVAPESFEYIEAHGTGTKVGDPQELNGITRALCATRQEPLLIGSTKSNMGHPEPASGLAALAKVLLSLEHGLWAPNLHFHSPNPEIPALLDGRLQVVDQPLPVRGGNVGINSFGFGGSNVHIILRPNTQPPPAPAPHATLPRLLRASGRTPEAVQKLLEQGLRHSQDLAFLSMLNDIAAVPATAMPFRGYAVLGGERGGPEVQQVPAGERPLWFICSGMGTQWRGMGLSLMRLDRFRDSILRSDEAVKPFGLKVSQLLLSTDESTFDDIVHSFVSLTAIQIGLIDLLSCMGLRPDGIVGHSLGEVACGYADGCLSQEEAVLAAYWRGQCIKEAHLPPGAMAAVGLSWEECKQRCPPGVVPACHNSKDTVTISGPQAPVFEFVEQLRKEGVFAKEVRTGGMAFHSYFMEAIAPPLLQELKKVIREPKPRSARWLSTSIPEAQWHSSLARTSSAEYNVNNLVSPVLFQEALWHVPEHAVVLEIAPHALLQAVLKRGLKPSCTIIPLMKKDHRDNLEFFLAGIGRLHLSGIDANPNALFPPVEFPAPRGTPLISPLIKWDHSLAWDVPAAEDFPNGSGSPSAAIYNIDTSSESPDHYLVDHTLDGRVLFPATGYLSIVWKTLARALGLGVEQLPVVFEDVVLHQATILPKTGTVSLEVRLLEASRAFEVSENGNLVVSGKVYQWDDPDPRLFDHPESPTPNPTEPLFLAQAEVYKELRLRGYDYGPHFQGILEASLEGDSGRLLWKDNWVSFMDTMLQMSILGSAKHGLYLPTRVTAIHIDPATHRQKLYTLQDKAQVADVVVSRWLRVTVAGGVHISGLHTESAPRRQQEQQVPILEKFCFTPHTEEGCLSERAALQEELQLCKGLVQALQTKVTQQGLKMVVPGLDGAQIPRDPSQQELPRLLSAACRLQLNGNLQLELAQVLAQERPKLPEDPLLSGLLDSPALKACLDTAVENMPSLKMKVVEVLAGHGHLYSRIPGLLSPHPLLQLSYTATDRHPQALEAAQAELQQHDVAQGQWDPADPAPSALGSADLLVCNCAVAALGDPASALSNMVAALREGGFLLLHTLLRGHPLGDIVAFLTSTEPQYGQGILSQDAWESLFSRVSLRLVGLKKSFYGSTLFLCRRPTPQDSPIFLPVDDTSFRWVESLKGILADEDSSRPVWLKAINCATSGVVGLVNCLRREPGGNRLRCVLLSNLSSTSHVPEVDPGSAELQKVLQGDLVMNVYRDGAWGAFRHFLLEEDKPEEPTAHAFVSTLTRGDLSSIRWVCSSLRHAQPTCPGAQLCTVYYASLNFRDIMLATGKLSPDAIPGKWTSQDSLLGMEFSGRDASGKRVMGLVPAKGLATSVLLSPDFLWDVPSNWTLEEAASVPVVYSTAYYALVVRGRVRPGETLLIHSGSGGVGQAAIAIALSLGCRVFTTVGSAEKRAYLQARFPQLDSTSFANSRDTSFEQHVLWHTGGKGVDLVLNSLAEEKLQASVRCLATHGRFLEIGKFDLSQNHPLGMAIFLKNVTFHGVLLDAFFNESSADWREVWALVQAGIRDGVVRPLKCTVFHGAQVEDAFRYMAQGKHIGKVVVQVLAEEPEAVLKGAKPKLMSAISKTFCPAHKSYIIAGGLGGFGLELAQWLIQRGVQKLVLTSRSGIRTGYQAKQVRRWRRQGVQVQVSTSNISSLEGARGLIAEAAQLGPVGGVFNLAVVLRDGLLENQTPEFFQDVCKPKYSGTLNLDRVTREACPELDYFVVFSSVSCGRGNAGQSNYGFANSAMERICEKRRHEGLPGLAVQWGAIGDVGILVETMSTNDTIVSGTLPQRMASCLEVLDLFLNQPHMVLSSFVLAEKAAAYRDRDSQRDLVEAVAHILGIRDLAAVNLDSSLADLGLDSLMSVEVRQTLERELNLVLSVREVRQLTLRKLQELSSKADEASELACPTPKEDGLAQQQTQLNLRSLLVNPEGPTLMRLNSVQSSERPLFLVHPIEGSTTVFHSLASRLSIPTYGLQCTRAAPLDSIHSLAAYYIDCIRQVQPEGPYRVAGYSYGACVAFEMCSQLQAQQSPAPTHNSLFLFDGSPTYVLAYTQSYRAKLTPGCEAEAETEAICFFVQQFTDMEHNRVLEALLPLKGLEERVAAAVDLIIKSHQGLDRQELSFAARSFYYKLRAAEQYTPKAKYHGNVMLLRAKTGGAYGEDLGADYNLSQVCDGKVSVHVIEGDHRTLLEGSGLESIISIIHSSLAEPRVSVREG
smiles,measurement,setting,value
CC(=O)CC(c1ccccc1)c1c(O)c2ccccc2oc1=O (stereo unspecified),outcome,[1],inactive
same,AC50,[2],13.4 µM (active)
same,outcome,[3],inactive
same,outcome,[4],inactive
same,outcome,[5],inactive
same,outcome,[6],inactive
CCCCC(CC)COC(=O)CCCCCCCC(=O)OCC(CC)CCCC (stereo unspecified),outcome,[1],inactive
same,outcome,[2],inactive
same,outcome,[3],inactive
same,outcome,[4],inactive
same,outcome,[5],inactive
same,outcome,[6],inactive
O=Cc1ccccc1C=O,outcome,[1],inactive
same,outcome,[2],inactive
same,outcome,[3],inactive
same,outcome,[4],inactive
same,outcome,[5],inactive
same,outcome,[6],inactive
C#CC(O)C(CC)CCCC (stereo unspecified),outcome,[1],inactive
same,outcome,[2],inactive
same,outcome,[3],inactive
same,outcome,[4],inactive
same,outcome,[5],inactive
same,outcome,[6],inactive
CCCCCCCCCCCCCCCCO,outcome,[1],inactive
same,outcome,[2],inactive
same,outcome,[3],inactive
same,outcome,[4],inactive
same,outcome,[5],inactive
same,AC50,[6],9.92 µM (active)
CCc1nc(N)nc(N)c1-c1ccc(Cl)cc1,outcome,[1],inactive
same,outcome,[2],inactive
same,outcome,[3],inactive
same,AC50,[4],70.2 µM (active)
same,outcome,[5],inactive
same,AC50,[6],30.6 µM (active)
CC(C)(C)c1ccccc1,outcome,[1],inactive
same,outcome,[2],inactive
same,outcome,[3],inactive
same,outcome,[4],inactive
same,outcome,[5],inactive
same,outcome,[6],inactive
CCCCOC(=O)CCCCC(=O)OCCCC,outcome,[1],inactive
same,outcome,[2],inactive
same,outcome,[3],inactive
same,outcome,[4],inactive
same,outcome,[5],inactive
same,outcome,[6],inactive
Cn1cnc2c1c(=O)[nH]c(=O)n2C,outcome,[1],inactive
same,outcome,[2],inactive
same,outcome,[3],inactive
same,outcome,[4],inactive
same,outcome,[5],inactive
same,outcome,[6],inactive
CO[C@@H]1COCC[C@@H]1N[C@@H]1CC[C@@](C(=O)N2CCc3ncc(C(F)(F)F)cc3C2)(C(C)C)C1,outcome,[1],inactive
same,outcome,[2],inactive
same,outcome,[3],inactive
same,outcome,[4],inactive
same,outcome,[5],inactive
same,outcome,[6],inactive
CCCC[C@H]1CN(CC2CCOCC2)C(=O)OC12CCN(C1(C)CCN(C(=O)c3c(C)ncnc3C)CC1)CC2,outcome,[1],inactive
same,outcome,[2],inactive
same,outcome,[3],inactive
same,outcome,[4],inactive
same,outcome,[5],inactive
same,outcome,[6],inactive
CCCCCCCC(=O)OC,outcome,[1],inactive
same,outcome,[2],inactive
same,outcome,[3],inactive
same,outcome,[4],inactive
same,outcome,[5],inactive
same,outcome,[6],inactive
NC=O,outcome,[1],inactive
same,outcome,[2],inactive
same,outcome,[3],inactive
same,outcome,[4],inactive
same,outcome,[5],inactive
same,outcome,[6],inactive
COc1ccc(OC(F)(F)F)cc1CN[C@H]1CCCN[C@H]1c1ccccc1,outcome,[1],inactive
same,AC50,[2],83.9 µM (active)
same,outcome,[3],inactive
same,AC50,[4],89.6 µM (active)
same,AC50,[5],87.1 µM (active)
same,AC50,[6],71.6 µM (active)
C=CCc1ccc(OC)c(OC)c1,outcome,[1],inactive
same,outcome,[2],inactive
same,outcome,[3],inactive
same,outcome,[4],inactive
same,outcome,[5],inactive
same,outcome,[6],inactive
CCCC(=O)O,outcome,[1],inactive
same,outcome,[2],inactive
same,outcome,[3],inactive
same,outcome,[4],inactive
same,outcome,[5],inactive
same,outcome,[6],inactive
O=C1O[C@H]([C@H](O)CO)C(O)=C1O,outcome,[1],inactive
same,outcome,[2],inactive
same,outcome,[3],inactive
same,outcome,[4],inactive
same,outcome,[5],inactive
same,outcome,[6],inactive
CSc1ccc(Oc2ccc(S(N)(=O)=O)cc2CN(C)C)cc1C,outcome,[1],inactive
same,AC50,[2],83.1 µM (active)
same,outcome,[3],inactive
same,outcome,[4],inactive
same,outcome,[5],inactive
same,outcome,[6],inactive
O=C(O)c1[nH]n(-c2ccc(S(=O)(=O)O)cc2)c(=O)c1N=Nc1ccc(S(=O)(=O)O)cc1,outcome,[1],inactive
same,outcome,[2],inactive
same,outcome,[3],inactive
same,outcome,[4],inactive
same,outcome,[5],inactive
same,outcome,[6],inactive
OCC(CO)n1cnc(-c2ccc(F)cc2)c1-c1ccnc(Oc2ccccc2)n1,outcome,[1],inactive
same,outcome,[2],inactive
same,outcome,[3],inactive
same,outcome,[4],inactive
same,AC50,[5],20.1 µM (active)
same,outcome,[6],inactive
CC(N)=O,outcome,[1],inactive
same,outcome,[2],inactive
same,outcome,[4],inactive
same,outcome,[5],inactive
same,outcome,[6],inactive
CN(C)CCCN(C)CCCN(C)C,outcome,[1],inactive
same,outcome,[2],inactive
same,outcome,[4],inactive
same,outcome,[5],inactive
same,outcome,[6],inactive
CS(=O)(=O)c1ccc([C@@H](C[C@H]2CCC(=O)C2)C(=O)Nc2cnccn2)cc1Cl,AC50,[1],24.4 µM (active)
same,outcome,[2],inactive
same,AC50,[3],2.19 µM (active)
same,outcome,[4],inactive
same,AC50,[5],1.64 µM (active)
same,outcome,[6],inactive
N[C@@H](Cc1c[nH]c2ccccc12)C(=O)O,outcome,[1],inactive
same,outcome,[2],inactive
same,outcome,[3],inactive
same,outcome,[4],inactive
same,outcome,[5],inactive
same,outcome,[6],inactive
CC(C)COC(=O)CCCCC(=O)OCC(C)C,outcome,[1],inactive
same,outcome,[2],inactive
same,outcome,[3],inactive
same,outcome,[4],inactive
same,outcome,[5],inactive
same,outcome,[6],inactive
O=NO,outcome,[1],inactive
same,outcome,[2],inactive
same,outcome,[4],inactive
same,outcome,[5],inactive
same,outcome,[6],inactive
CCCCCCC(CCCCCCCCCCC(=O)OCC(COC(C)=O)OC(C)=O)OC(C)=O (stereo unspecified),outcome,[1],inactive
same,outcome,[2],inactive
same,outcome,[3],inactive
same,outcome,[4],inactive
same,outcome,[5],inactive
same,outcome,[6],inactive
CC(C)NCC(O)c1ccc(O)c(O)c1 (stereo unspecified),outcome,[1],inactive
same,AC50,[2],0.219 µM (active)
same,outcome,[3],inactive
same,AC50,[4],0.148 µM (active)
same,AC50,[5],0.141 µM (active)
same,AC50,[6],0.2 µM (active)
NC(=Nc1ccccc1)Nc1ccccc1,outcome,[1],inactive
same,outcome,[2],inactive
same,outcome,[3],inactive
same,outcome,[4],inactive
same,outcome,[5],inactive
same,outcome,[6],inactive
O=[Si]=O,outcome,[2],inactive
same,outcome,[4],inactive
same,outcome,[5],inactive
same,outcome,[6],inactive
NCCOCCOCCN,outcome,[1],inactive
same,outcome,[2],inactive
same,outcome,[3],inactive
same,outcome,[4],inactive
same,outcome,[5],inactive
same,outcome,[6],inactive
Cc1cc(SC2=C(O)C[C@@](CCc3ccc(N)cc3)(C(C)C)OC2=O)c(C(C)(C)C)cc1CO,outcome,[1],inactive
same,outcome,[2],inactive
same,outcome,[3],inactive
same,outcome,[4],inactive
same,outcome,[5],inactive
same,outcome,[6],inactive
C/C=C/C=C/C(=O)O,outcome,[2],inactive
same,outcome,[3],inactive
same,outcome,[4],inactive
same,outcome,[5],inactive
same,outcome,[6],inactive
CN(C)C(=O)NC1(c2ccccc2)CCN(CC[C@@]2(c3ccc(F)c(F)c3)CN(C(=O)c3ccccc3)CCO2)CC1,outcome,[1],inactive
same,AC50,[2],29.5 µM (active)
same,outcome,[3],inactive
same,outcome,[4],inactive
same,outcome,[5],inactive
same,outcome,[6],inactive
CCCCCCC(C=O)=Cc1ccccc1,outcome,[1],inactive
same,outcome,[2],inactive
same,outcome,[4],inactive
same,outcome,[5],inactive
same,outcome,[6],inactive
O=C(NS(=O)(=O)/C=C/c1cccs1)c1ccc(F)cc1Br,outcome,[1],inactive
same,outcome,[2],inactive
same,outcome,[4],inactive
same,outcome,[5],inactive
same,outcome,[6],inactive
Cc1cn([C@H]2C=C[C@@H](CO)O2)c(=O)[nH]c1=O,outcome,[1],inactive
same,outcome,[3],inactive
same,outcome,[4],inactive
same,outcome,[5],inactive
same,outcome,[6],inactive
COC(=O)CCCC(=O)OC,outcome,[1],inactive
same,outcome,[2],inactive
same,outcome,[3],inactive
same,outcome,[4],inactive
same,outcome,[5],inactive
same,outcome,[6],inactive
CCCCC(CC)COP(=O)(OCC(CC)CCCC)OCC(CC)CCCC (stereo unspecified),outcome,[1],inactive
same,outcome,[2],inactive
same,outcome,[3],inactive
same,outcome,[4],inactive
same,outcome,[5],inactive
same,outcome,[6],inactive
CCCCC(CC)CO (stereo unspecified),outcome,[1],inactive
same,outcome,[2],inactive
same,AC50,[3],59.8 µM (active)
same,outcome,[4],inactive
same,outcome,[5],inactive
same,outcome,[6],inactive
COC(=O)CCC(=O)OC,outcome,[1],inactive
same,outcome,[2],inactive
same,outcome,[4],inactive
same,outcome,[5],inactive
same,outcome,[6],inactive
O=C(O)CC(O)(CC(=O)O)C(=O)O,outcome,[1],inactive
same,outcome,[2],inactive
same,outcome,[3],inactive
same,outcome,[4],inactive
same,outcome,[5],inactive
same,outcome,[6],inactive
CC(=O)O,outcome,[1],inactive
same,outcome,[2],inactive
same,outcome,[3],inactive
same,outcome,[4],inactive
same,outcome,[5],inactive
same,outcome,[6],inactive
Nc1nc(=S)c2[nH]cnc2[nH]1,AC50,[1],3.1 µM (active)
same,AC50,[2],9.16 µM (active)
same,outcome,[3],inactive
same,AC50,[4],6.05 µM (active)
same,outcome,[5],inactive
same,AC50,[6],7.04 µM (active)
O=C(O)c1cccnc1,outcome,[1],inactive
same,outcome,[2],inactive
same,outcome,[4],inactive
same,outcome,[5],inactive
same,outcome,[6],inactive
CCCCCCCCCCCCCCOS(=O)(=O)O,outcome,[1],inactive
same,outcome,[2],inactive
same,outcome,[3],inactive
same,outcome,[4],inactive
same,outcome,[5],inactive
same,outcome,[6],inactive
Cc1ccc(C(C)(C)C)c(O)c1,outcome,[1],inactive
same,outcome,[2],inactive
same,outcome,[4],inactive
same,outcome,[5],inactive
same,outcome,[6],inactive
C/C=C/c1ccc(OC)cc1,outcome,[1],inactive
same,outcome,[2],inactive
same,outcome,[4],inactive
same,outcome,[5],inactive
same,outcome,[6],inactive
NC1CCCCC1,outcome,[1],inactive
same,outcome,[2],inactive
same,outcome,[3],inactive
same,outcome,[4],inactive
same,outcome,[5],inactive
same,outcome,[6],inactive
CC(C)OC(=O)C(C)(C)Oc1ccc(C(=O)c2ccc(Cl)cc2)cc1,outcome,[1],inactive
same,outcome,[3],inactive
same,outcome,[4],inactive
same,outcome,[5],inactive
same,outcome,[6],inactive
